An excerpt weighted towards active compounds, which were near 0.85% of everything screened.
MmCpn inh: blocks the Methanococcus maripaludis chaperonin Mm-Cpn. purified Mm-Cpn ATPase, ADP Transcreener TR-FRET. Potency, µM (titrated, usually from 76.9 µM), without a hit: at the top dose activity, negative = inhibition, most hits filed as inhibitors. 0.031% of 330,000 active. AID 504842; further: potency means the concentration at half of the fitted maximal effect; on the % scale 0 is the no-effect control and ±100 the full control effect; nearly all actives have a fitted effect of over 80% in size
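Measured: ADP formation by purified Mm-CPN. Conditions: 25 nM protein, 10 uM ATP, Tris pH 7.4 with Mg2+, K+ and DTT, 37°C for 30 min. Detection: Transcreener HTRF after 30 min at room temperature.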
IDH1 R132H inh: blocks human mutant IDH1 R132H enzyme; IDH1-R132H enzyme, NADPH consumption, diaphorase/resazurin fluorescence; Potency, µM (doses to about 76.6 µM), for inactives: at the highest dose activity change, negative = inhibition, most hits filed as inhibitors; 0.093% of 390,000 active; further: potency means the concentration at half of the fitted maximal effect; on the % scale 0 is the no-effect control and ±100 the full control effect; nearly all actives have a fitted effect of over 65% in size
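IDH1-R132H (0.5 ug/mL dispensed) in pH 7.5 Tris buffer was preincubated 30 min with compound, then given a substrate mix of 0.016 mM NADPH and 2 mM alpha-KG for 80 min at room temperature; remaining NADPH was read by diaphorase/resazurin fluorescence.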
CCT chaperon mod: changes cytosolic chaperonin activity; purified chaperonin ATPase assay, HTRF ADP detection, 30 min; activity change, % (test concentration not listed), hits read low; 0.3% of 360,000 active; AID 651819; in the data active means activity change below about -30%; further: on the % scale 0 is the no-effect control and ±100 the full control effect
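TRiC at 40 or 20 nM final (batch-dependent) in 30 mM Tris pH 7.4, 100 mM KCl, 5 mM MgCl2, 1 mM DTT, with compound at single 76 uM and 10 uM ATP, 30 min at 37 deg C. ADP detected by HTRF Transcreener, 665/615 ratio.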
GRP78 ERSR act: ER stress response induction in glioma | U87-MG GRP78 promoter luciferase reporter, 16 h | Potency, µM, inactives show top-dose activation, hits mostly activators | 0.02% of 420,000 active | AID 602332; further: potency means the concentration at half of the fitted maximal effect; series mostly up to about 76 µM; % of control where 0% means no effect; nearly all actives have a fitted effect of over 35% in size
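ERSR induction read as luciferase luminescence (Bright-Glo, 10 min at room temperature) in stably transfected human U87-MG glioma cells exposed to compounds for 16 h, using GRP78 as sensor.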
GLS inh: glutaminase GLS (human) inhibition; O94925; GLS enzymatic activity, qHTS titration; Potency, µM (titrated, usually from 45.5 µM), inactives show at the highest dose activity change, negative = inhibition, actives largely listed as inhibitors; 0.21% of 410,000 active; further: potency means the concentration at half of the fitted maximal effect; on the % scale 0 is the no-effect control and ±100 the full control effect
Target sequence (O94925 whole entry, looked up): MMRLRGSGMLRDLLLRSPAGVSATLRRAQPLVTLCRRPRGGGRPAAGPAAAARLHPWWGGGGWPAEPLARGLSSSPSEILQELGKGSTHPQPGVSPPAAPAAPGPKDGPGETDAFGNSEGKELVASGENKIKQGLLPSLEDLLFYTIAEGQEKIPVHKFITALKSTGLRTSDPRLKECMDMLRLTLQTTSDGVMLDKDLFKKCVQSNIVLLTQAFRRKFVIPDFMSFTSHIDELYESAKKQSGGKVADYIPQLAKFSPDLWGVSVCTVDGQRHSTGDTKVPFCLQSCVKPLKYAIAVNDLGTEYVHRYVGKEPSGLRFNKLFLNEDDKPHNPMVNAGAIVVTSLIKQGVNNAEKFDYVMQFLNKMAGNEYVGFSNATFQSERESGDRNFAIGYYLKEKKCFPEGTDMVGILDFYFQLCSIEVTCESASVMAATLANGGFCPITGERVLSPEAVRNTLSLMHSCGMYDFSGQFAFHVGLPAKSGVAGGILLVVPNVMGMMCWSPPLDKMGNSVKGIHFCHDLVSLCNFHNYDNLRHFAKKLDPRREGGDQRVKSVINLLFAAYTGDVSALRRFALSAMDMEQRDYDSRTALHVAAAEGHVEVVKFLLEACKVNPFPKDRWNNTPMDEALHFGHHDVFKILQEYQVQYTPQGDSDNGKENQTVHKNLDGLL
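Human kidney-isoform GLS in 45 mM KH2PO4 pH 8.2, 0.02% Tween-20, with compound, started with 1mM L-Glutamine (added stock). Glutamate oxidase/HRP/Amplex red coupled fluorescence read at start and after 30 min at RT.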
pAkt inh: Akt phosphorylation inhibition. AID 651550. Neuro2A IGF-stimulated pAkt S473 HTRF, 20 min; stronger effect = lower value. 0.32% of 360,000 active. activity change, % for hits at 50 µM; in the data active means activity change below about -80%; inconclusive means mostly about -51% to -80%; further: on the % scale 0 is the no-effect control and ±100 the full control effect
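Single-point screen (50 µM final compound) in Neuro2A cells stimulated 20 min with 6 nM IGF at 37 deg C. After lysis, Ser473-phosphorylated Akt read by HTRF (ex 330 nm, em 615/665 nm) as the 665/615 ratio.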
* marks the source's active call; other numbers are inactive results; i = inactive; ? = inconclusive; nt = not tested or not shown; [ ] = dose if it differs, or a comment. Unless noted, the call rests on the fitted dose curve; in most records, active means well fitted curve in the direction sought with a large enough effect; inconclusive means small, poorly fitted or top-dose-only effect, or another doubt; inactive means no such curve, though single readings can be large; an effect the other way counts as inactive or inconclusive.

SMILES	MmCpn inh	IDH1 R132H inh	CCT chaperon mod	GRP78 ERSR act	GLS inh	pAkt inh
Cc1ccc(CN2CCc3nnc(C(C)NC(=O)c4cc(F)ccc4F)n3CC2)o1 (configuration not stated)	nt	nt	nt	-5.5%	nt	nt
O=c1c2ccccc2sn1-c1nccs1	-1.3%	2.8%	-0.8	-8.7%	1.26µM*	i
COC(=O)[C@H](Cc1ccccc1)NC(=O)NCc1cccs1	-0.1%	7.9%	-2.2	-1.2%	4.8%	-93.7%*
Cc1ccc(-n2sc3ccccc3c2=O)cc1S(=O)(=O)N1CCCCC1	-5.9%	-9.7%[38.3 µM]	-3.4	-7.5%	6.31µM*	i
CC(C)=CC(=O)Nc1c(C)cc(C)cc1Cl	-1.8%	4.9%	-4.9	1.1%	-5.2%	i
CC(C)c1ccc(Nc2n[nH]c(=S)s2)cc1	nt	nt	-62.7*	4.0%	-32.1%	i
CC1(C)Cc2c(C#N)c(N3CCN(C(=O)c4ccccc4)CC3)nc(-c3ccco3)c2CS1	-6.1%	-1.3%	1.4	-3.3%	13.4%	i
CCc1ccc(NC(=O)C2CCCN(S(=O)(=O)c3cnc[nH]3)C2)cc1 (configuration not stated)	-3.1%	8.9%	-74.3*	-3.7%	-3.3%	nt
COC(=O)c1c(-c2ccc(OC)cc2)sc2ccccc12	35.5µM*	nt	nt	nt	nt	nt
CC(C)C1=CC2=CC[C@@H]3[C@](C)(CCC[C@@]3(C)C(=O)O)[C@H]2CC1	nt	nt	nt	-0.6%	14.1µM*	nt
Fc1ccc(CSc2ncnc3sc4c(c23)CCCC4)cc1	0.8%	-0.1%	-3.8	-0.9%	-1.4%	-114.0%*
Cc1ccc(CN2CCOc3ccc(CN4CCC(O)(c5cccnc5)CC4)cc3C2)cc1	nt	nt	nt	-4.1%	nt	nt
CN1CCN(c2nc3c(c(=O)n(C)c(=O)n3C)n2CC(=O)C23CC4CC(CC(C4)C2)C3)CC1	-0.9%	2.0%	-2.4	-0.3%	3.2%	-82.3%*
COc1ccc(CCNC(=O)CSc2ccc3ccccc3c2)cc1OC	1.3%	12.1%	3.3	-4.1%	-5.2%	i
CC(C)=CCc1c2c(c3occ(-c4ccc(O)cc4)c(=O)c3c1O)C=CC(C)(C)O2	-0.8%	-3.9%	-0.4	?	1.0%	i
Cc1ccc2nc(SCC(=O)NCC3Cc4cc(-c5ncccc5C)ccc4O3)[nH]c2c1 (configuration not stated)	nt	nt	nt	-0.4%	nt	nt
CCC1=NN2C(=N)/C(=C\c3ccc(OCc4cc(=O)n5nc(CC)sc5n4)c(OC)c3)C(=O)N=C2S1	0.7%	-5.0%	-1.5	-3.4%	11.2µM*	i
C1=C(c2ccccc2)Nc2nnnn2C1c1cccs1 (configuration not stated)	-0.9%	-0.9%	-0.4	2.4%	6.5%	-110.5%*
COc1ccc(C(=O)NCCN2Cc3ccccc3OC(c3ccsc3)C2)c(OC)n1 (configuration not stated)	nt	nt	nt	-3.0%	nt	nt
ClC1(Cl)CC1Cn1c(C2CC2)nc2ccccc21 (configuration not stated)	-1.5%	-9.4%	-1.0	-3.0%	-3.7%	i
CC1=C(C(=O)Nc2ccccc2)C(c2ccncc2)n2nnnc2N1 (configuration not stated)	1.2%	5.5%	-1.7	-3.1%	-2.8%	i
Cc1[nH]c(=O)[nH]c(=O)c1Cc1cccc2ccccc12	0.4%	-4.3%	-37.3*	-2.8%	3.4%	i
CCOC(=O)/C(C#N)=C/Nc1cc(F)ccc1C	2.4%	3.2%	1.2	-2.0%	0.4%	i
COc1ccc(CN2CCCC(n3cc(C(=O)N4CCCCC4)nn3)C2)c(OC)c1 (configuration not stated)	nt	nt	nt	-5.0%	nt	nt
O=C1c2ccccc2C(=O)N1/N=C/c1ccc(O)c(O)c1	1.4%	-5.3%	-0.3	2.9%	2.51µM*	i
SMILES	MmCpn inh	IDH1 R132H inh	CCT chaperon mod	GRP78 ERSR act	GLS inh	pAkt inh
O=C(NNc1cccc(Cl)n1)c1c(Cl)cccc1Cl	-1.6%	4.9%	-0.5	-0.3%	nt	nt
Cc1nc(C)c(C(=O)N2CCc3c(cnc(C)c3CNC(=O)c3cncs3)C2)s1	nt	nt	nt	-4.5%	nt	nt
CC(=O)Nc1ccc(S(=O)(=O)NCCc2cn3nc(C)c(C)nc3n2)cc1	0.1%	7.1%	-79.3*	-3.0%	-0.6%	nt
O=C1OC2C(O)C(O)OC2C1O (configuration not stated)	nt	nt	nt	-4.5%	-3.2%	nt
CCN=C1SC(CC(=O)NC(N)=O)C(=O)N1CC (configuration not stated)	-5.0%	3.6%	0.9	-4.5%	-15.0%	-105.6%*
CC#CC[C@@H](C)[C@@H](O)/C=C/[C@H]1[C@H]2c3cccc(CCCC(=O)O)c3O[C@H]2C[C@@H]1O	nt	nt	nt	-2.9%	12.7%	nt
COc1ccc(NC2CC(=O)N(c3cccc([N+](=O)[O-])c3)C2=O)cc1 (configuration not stated)	-9.5%	1.7%	-1.9	-3.2%	?	i
CCOC(=O)C1CCN(S(=O)(=O)c2cc(Cl)c(C)cc2OC)CC1	-4.5%	0.1%	-1.1	-6.0%	-2.2%	-105.2%*
Cc1ccc(NC(=O)CC2SC(=O)N(c3ccccc3)C2=O)cc1 (configuration not stated)	1.2%	11.9%	-2.1	6.1%	11.2µM*	i
COc1cc(CC(=O)O)c(C(C)=O)cc1OC	-0.7%	6.3%	-3.6	-5.3%	5.7%	i
O=c1c2ccccc2nc(/C=C/c2ccccc2)n1CCc1ccccc1	0.0%	3.0%	1.6	-1.7%	-6.5%	i
COCc1c(C(=O)N2CCN(c3ccccc3)CC2)cnn1-c1nccc(-c2ccco2)n1	nt	nt	nt	-0.9%	nt	nt
CCOc1ccc2[nH]c(=O)c(CN(Cc3ccccc3)C(=O)N3CCCC3)cc2c1	3.3%	0.6%	1.6	-2.1%	3.0%	-131.5%*
CCn1c(SCC(=O)NCc2ccc3c(c2)OCO3)nnc1-c1c[nH]c2ccccc12	-3.6%	0.0%	2.3	-5.0%	-6.5%	i
O=C(Cn1cnc2ccccc2c1=O)N1CCN(Cc2ccc3c(c2)OCO3)CC1	-22.7%	8.8%	-54.3*	-1.5%	3.2%	i
S=c1[nH]nc(COc2ccccc2)n1/N=C/C=C/c1ccco1	-2.7%	5.0%	1.3	-0.6%	?	i
COC(=O)[C@@H]1CCCN1Cc1ccc2c(c1)CN(Cc1coc3ccccc3c1=O)CCO2	nt	nt	nt	-5.5%	nt	nt
S=c1[nH]nc(COc2ccccc2)n1/N=C/C=C/c1ccccc1	-0.1%	0.9%	-86.6*	-0.7%	-7.5%	i
